Compound activity from PubChem BioAssay.
The list is not random: actives were taken first. Their share in the collection is about 1.4%.
GLD-1 RNA inh: GLD-1/TGE RNA complex disruptors, primary screen, biochemical, fluorescence polarization. Female germline-specific tumor suppressor gld-1 (Caenorhabditis elegans), Q17339. purified GLD-1 + fluorescein TGE RNA. inhibition, % at 5.96 µM. hit rate 0.44% among 320,000. AID 2280, 2010;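 active means percent inhibition above a per-plate cutoff, the plate mean of test compounds plus 3 SD, cut at about 30% in these data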;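 further: 0% = DMSO wells with GLD-1 and probe and 100% = wells lacking GLD-1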
Target sequence (Q17339 whole entry, looked up): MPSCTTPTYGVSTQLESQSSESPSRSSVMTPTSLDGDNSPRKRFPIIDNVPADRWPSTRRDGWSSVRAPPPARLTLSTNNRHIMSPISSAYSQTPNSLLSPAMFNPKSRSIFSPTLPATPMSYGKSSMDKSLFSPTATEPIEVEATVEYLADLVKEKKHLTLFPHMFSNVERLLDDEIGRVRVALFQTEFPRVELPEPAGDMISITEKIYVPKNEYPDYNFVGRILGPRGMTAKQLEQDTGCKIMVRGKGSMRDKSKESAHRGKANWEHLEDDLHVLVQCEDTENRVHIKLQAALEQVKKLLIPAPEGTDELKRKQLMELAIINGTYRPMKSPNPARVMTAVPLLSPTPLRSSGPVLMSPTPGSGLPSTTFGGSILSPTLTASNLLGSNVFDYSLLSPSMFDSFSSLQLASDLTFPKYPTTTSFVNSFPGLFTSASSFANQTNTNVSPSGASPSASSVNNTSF
MEX-5 binding: MEX-5 zinc finger RNA-binding disruptors – biochemical, C. elegans, fluorescence polarization, MLPCN library, primary screen. Zinc finger protein mex-5 (Caenorhabditis elegans), Q9XUB2. MEX-5/FITC-TCR2 RNA binding; stronger effect = lower value. activity score (negative = inhibition of binding), % at 10 µM. hit rate 0.38% among 300,000;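 active means inhibition past about -25% in most replicates, and total fluorescence under double the plate's negative control median, limit read from the data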;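 further: 0% = DMSO and -100% = 5 µM competing unlabeled TCR2 RNA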
E coli Lon inh: inhibitors of E. coli Lon protease, primary screen, biochemical, fluorescence polarization; purified E. coli Lon protease; inhibition, % at 7.94 µM; hit rate 0.42% among 360,000; in the data active means inhibition above about 13%, passing the limit was not always enough;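 further: 0% = enzyme with probe and DMSO and 100% = no enzyme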
Bcl-xL primary: inhibitors of human Bcl-xL, primary screen, biochemical, fluorescence polarization, HTS; Bcl-2-like protein 1 (Homo sapiens), Q07817; GST-Bcl-xL / FITC-Bim BH3 peptide fluorescence polarization; inhibition, % at 10.9 µM; hit rate 0.7% among 320,000; AID 2129, 2009;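 active means inhibition above the mean of all tested compounds plus 3 SD, cutoff set per campaign, cut at about 30% in these data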;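 further: 0% = DMSO wells and 100% = unlabeled Bim-BH3 peptide competitor; inhibitors lower millipolarization by displacing the labeled peptide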
MCL1-BIM inh: inhibitors of MCL1 binding to BIM-BH3, primary screen, biochemical, fluorescence polarization; Induced myeloid leukemia cell differentiation protein Mcl-1 (Homo sapiens), Q07820; GST-MCL1 / FITC-Bim-BH3 fluorescence polarization; inhibition, % at 10.9 µM; hit rate 0.68% among 320,000; AID 2057, 2009;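 active means inhibition above the mean inhibition of all tested compounds plus 3 SD, set per campaign, cut at about 40% in these data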;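 further: 0% = DMSO wells and 100% = unlabeled Bim-BH3 peptide control; higher means more loss of mP so more displacement of Bim peptide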
eLon confirm: E. coli Lon protease inhibitor retest, confirmation, biochemical, fluorescence polarization | shares compounds with E coli Lon inh | purified E. coli Lon | inhibition, % at 7.94 µM | hit rate 31% among 1,400; in the data active means inhibition above about 16%;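 further: 0% = enzyme with probe and DMSO and 100% = no enzyme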
* marks the source's active call; other numbers are inactive results.

For COc1ccc2oc(C(=O)OCC(=O)NC3CCS(=O)(=O)C3)c(C)c2c1 (stereo unspecified) the results were E coli Lon inh -21.0.
N#Cc1ccsc1NC(=O)CSc1nncs1 was read as GLD-1 RNA inh 71.0*, E coli Lon inh 27.9* and eLon confirm 31.4*.
`COc1cc(C(=O)OCC(=O)Nc2ccccc2C(=O)NC2CC2)c([N+](=O)[O-])cc1OC` gave GLD-1 RNA inh -8.0, E coli Lon inh 34.7*, Bcl-xL primary -1.3, MCL1-BIM inh -0.8 and eLon confirm -37.3.
`O=C(c1ccccc1NS(=O)(=O)c1cccs1)N1CCCC1` gave GLD-1 RNA inh 6.0, MEX-5 binding 2.3, E coli Lon inh 19.9*, Bcl-xL primary 5.9, MCL1-BIM inh -2.6 and eLon confirm -5.0.
For CCCNC(=O)c1ccc2c(=O)c(O)c(-c3cccc(Br)c3)[nH]c2c1 the results were GLD-1 RNA inh 9.1, MEX-5 binding -83.9*, E coli Lon inh 143.5*, Bcl-xL primary 6.5, MCL1-BIM inh 2.9 and eLon confirm 135.0*.
`Cc1ccc2nc(N3CCN(C)CC3)c(C=O)c(=O)n2c1` gave GLD-1 RNA inh 16.0, MEX-5 binding -6.1, E coli Lon inh 63.6*, Bcl-xL primary 34.4*, MCL1-BIM inh 37.7 and eLon confirm -0.5.
For N#CC1=C2N=C(N)c3ccccc3N2C2=C(C(=O)CCC2)C1c1ccccc1F (stereo unspecified) the results were GLD-1 RNA inh 13.5, MEX-5 binding -0.2, E coli Lon inh 71.2*, Bcl-xL primary 23.8, MCL1-BIM inh 20.6 and eLon confirm 3.8.
For CCc1ccc(/C=C2\Oc3cc(OS(C)(=O)=O)ccc3C2=O)cc1 the results were GLD-1 RNA inh 2.0, MEX-5 binding -1.1, E coli Lon inh -11.4, Bcl-xL primary -2.8 and MCL1-BIM inh -2.4.
`COc1ccc(C2C(C(=O)O)c3ccccc3C(=O)N2C)cc1Br` (stereo unspecified) gave GLD-1 RNA inh 6.4, MEX-5 binding 0.6, E coli Lon inh 19.4*, Bcl-xL primary 8.3, MCL1-BIM inh 5.5 and eLon confirm -457.6.
`COc1ccccc1N1CCN(Cc2ccc(O)c3ncccc23)CC1` gave GLD-1 RNA inh 1.4, MEX-5 binding 0.7, E coli Lon inh 15.2*, Bcl-xL primary 0.1, MCL1-BIM inh 2.4 and eLon confirm 12.4.
O=C(CN1CCSCC1)N/N=C/c1ccc(F)c(F)c1 was read as GLD-1 RNA inh 5.6, MEX-5 binding 0.9, E coli Lon inh 27.0*, Bcl-xL primary 2.3, MCL1-BIM inh -2.2 and eLon confirm -1.0.
`O=C(Nc1ccc2c(c1)OCCO2)c1ccccc1F` gave GLD-1 RNA inh 3.3, MEX-5 binding -2.0, E coli Lon inh -9.3, Bcl-xL primary 6.9 and MCL1-BIM inh 1.2.
`CNC(=O)c1ccsc1NC(=O)CS(=O)(=O)c1ccccc1` gave GLD-1 RNA inh 5.5, MEX-5 binding 0.6, E coli Lon inh -4.8, Bcl-xL primary 4.2 and MCL1-BIM inh -2.3.
Screening FC(F)(F)c1cc(C(F)(F)F)c2ccc(N3CCOCC3)nc2n1 returned GLD-1 RNA inh -4.2, MEX-5 binding -2.9, E coli Lon inh -0.9, Bcl-xL primary 4.7 and MCL1-BIM inh 3.7.
For O=C(O)/C(=C/c1ccco1)NC(=O)c1ccc(Br)o1 the results were GLD-1 RNA inh -1.3, MEX-5 binding 1.0, E coli Lon inh 0.0, Bcl-xL primary 16.5 and MCL1-BIM inh 22.6.
Screening CCOc1cc(N2CCOCC2)c(OCC)cc1NC(=O)C(C)C returned GLD-1 RNA inh -6.2, MEX-5 binding -0.4, E coli Lon inh -2.9, Bcl-xL primary -0.8 and MCL1-BIM inh -5.2.
For O=C(CCNC(=O)C1CCN(S(=O)(=O)c2ccc(F)cc2)CC1)NCc1ccccc1Cl the results were GLD-1 RNA inh 3.0, MEX-5 binding 0.1, E coli Lon inh 16.9*, Bcl-xL primary -0.2, MCL1-BIM inh 3.0 and eLon confirm -10.5.
`O=C(NCC(=O)N1CCN(S(=O)(=O)c2ccccc2F)CC1)c1ccc2c(c1)OCO2` gave GLD-1 RNA inh -0.7, MEX-5 binding 0.9, E coli Lon inh 5.0, Bcl-xL primary -0.2 and MCL1-BIM inh 0.3.
Screening O=C1CCCC/C1=C\Nc1ccc(O)cc1 returned GLD-1 RNA inh 15.8, MEX-5 binding 1.6, E coli Lon inh 19.5*, Bcl-xL primary 10.3, MCL1-BIM inh 3.2 and eLon confirm 4.7.
O=C(O)c1csc(-c2ccc(Cl)cc2)n1 was read as GLD-1 RNA inh 1.5, MEX-5 binding -1.2, E coli Lon inh 16.4*, Bcl-xL primary 5.2, MCL1-BIM inh 1.9 and eLon confirm -0.5.
`CN(C(=O)COC(=O)c1cc2c(s1)CCCCC2)c1ccccc1` gave GLD-1 RNA inh 1.1, MEX-5 binding 0.2, E coli Lon inh 29.6*, Bcl-xL primary -0.9, MCL1-BIM inh -0.3 and eLon confirm 2.3.
For Cc1cc(C)cc(OCC(=O)N(C)CC(=O)Nc2ccc(N3CCOCC3)cc2)c1 the results were E coli Lon inh 2.6.
Screening C[C@H]1CN([C@@H](C)CO)C(=O)CCCn2nncc2CO[C@H]1CN(C)S(=O)(=O)c1cccs1 returned E coli Lon inh -2.7.
CN(C)CCCN1C(=O)c2cccc3c(Br)ccc(c23)C1=O was read as GLD-1 RNA inh 22.4, MEX-5 binding inconclusive, E coli Lon inh 31.2*, Bcl-xL primary 35.1*, MCL1-BIM inh 38.9 and eLon confirm 67.6*.
CCOC1=C2CN(S(=O)(=O)c3ccc(C)cc3)[C@H](c3ccccc3)C[C@@H]2N(S(=O)(=O)c2ccc(C)cc2)[C@H](c2ccccc2)C1 was read as E coli Lon inh -5.7.
`Cc1cc(C)c(NC(=O)C(C)N2CCCCCC2)c(C)c1` (stereo unspecified) gave GLD-1 RNA inh 9.4, MEX-5 binding -2.9, E coli Lon inh 71.4*, Bcl-xL primary 2.0, MCL1-BIM inh -2.3 and eLon confirm -5.5.
For COc1ccccc1CNc1nc(NCCN2CCNC2=O)c2sccc2n1 the results were E coli Lon inh 0.1.
`COc1cc2cc(C#N)c(SCC(=O)N3CCOCC3)nc2cc1OC` gave GLD-1 RNA inh -1.2, MEX-5 binding 2.9, E coli Lon inh -5.2, Bcl-xL primary 9.5 and MCL1-BIM inh 9.4.
COc1cccc(OCC(O)CN2CCN(c3ccc(F)cc3)CC2)c1 (stereo unspecified) was read as GLD-1 RNA inh 1.1, MEX-5 binding 3.9, E coli Lon inh 19.6*, Bcl-xL primary 3.9, MCL1-BIM inh 8.1 and eLon confirm -14.3.
For NC(=O)CN1C(=O)C(=O)N(Cc2ccc(Cl)cc2)C1=O the results were GLD-1 RNA inh 3.2, MEX-5 binding 5.0, E coli Lon inh -6.0, Bcl-xL primary 4.4 and MCL1-BIM inh 5.5.
Screening COc1cccc(OC)c1OCC(O)CN1CCN(c2ccc(F)cc2)CC1 (stereo unspecified) returned GLD-1 RNA inh -0.6, MEX-5 binding 2.1, E coli Lon inh 7.4, Bcl-xL primary -1.9 and MCL1-BIM inh 1.7.
`CC1(C(=O)NS(=O)(=O)c2ccccc2)CCN1C(=O)CC1CCCC1` (stereo unspecified) gave E coli Lon inh -11.2.
